Most compounds without a hit are left out; they make up all but 2.4% or so of the library.
CHRM1 PAM – human M1 muscarinic receptor positive allosteric modulators, primary screen, CHO-K1 cells, Fluo-8 calcium fluorescence, 1536-well. Muscarinic acetylcholine receptor M1 (Homo sapiens), P11229. CHO-K1 hM1, ACh EC20; 0% = ACh EC20, 100% = maximal ACh. activation, % at 3 µM. 0.088% of 360,000 active. AID 588819, 2011; in the data active = activation above about 19%, passing the limit was not always enough
Target sequence (P11229 whole entry, looked up): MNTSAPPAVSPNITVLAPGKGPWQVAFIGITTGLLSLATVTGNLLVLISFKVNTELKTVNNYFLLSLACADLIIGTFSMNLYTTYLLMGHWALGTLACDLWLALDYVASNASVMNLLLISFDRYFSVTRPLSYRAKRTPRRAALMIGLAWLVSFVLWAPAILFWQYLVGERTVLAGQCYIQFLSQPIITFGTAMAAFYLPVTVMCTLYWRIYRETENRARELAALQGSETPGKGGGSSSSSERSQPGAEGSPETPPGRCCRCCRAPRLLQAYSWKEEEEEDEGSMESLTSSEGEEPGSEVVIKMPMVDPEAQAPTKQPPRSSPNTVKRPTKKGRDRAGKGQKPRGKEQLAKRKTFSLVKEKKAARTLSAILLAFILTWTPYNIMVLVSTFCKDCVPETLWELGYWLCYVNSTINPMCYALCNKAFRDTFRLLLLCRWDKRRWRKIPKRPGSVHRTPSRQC
CHRM1 antagonist – human M1 muscarinic receptor antagonists, primary screen, CHO-K1 cells, Fluo-8 calcium fluorescence, 1536-well; Muscarinic acetylcholine receptor M1 (Homo sapiens), P11229; CHO-K1 hM1, ACh EC80 antagonist; inhibition, % at 3 µM; 1.3% of 360,000 active;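 active = percent inhibition above its own plate's cutoff, namely the mean of that plate's compound wells plus 3 SD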;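 also: peak over basal fluorescence ratio during 140 s after agonist addition; 0% = ACh EC80 plus DMSO and 100% = DMSO alone without agonist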
CHO-K1 Ca ag – counter-screen for M1 agonists: effect in parental CHO-K1 cells; AID 602248, 2012; Fluo-8 calcium fluorescence; scaled to maximal ATP response, vehicle zero; 0.48% of 360,000 active; activation, % at 3 µM; in the data active = activation above about 15%;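 also: untransfected CHO-K1 host cells lacking M1 receptor as counterscreen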
CHO-K1 Ca antag – counter-screen for M1 antagonists: effect in parental CHO-K1 cells; ATP-induced calcium, Fluo-8 fluorescence; inhibition, % at 3 µM; 0.6% of 360,000 active;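 active = inhibition above a per-plate cutoff, the plate's mean sample inhibition plus 3 SD, cut at about 24% in these data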;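 also: 0% = DMSO plus EC80 ATP and 100% = DMSO alone without ATP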
M1 ag – human M1 muscarinic receptor agonists, primary screen, Fluo-8 calcium fluorescence, CHO-K1 cells, HTS; Muscarinic acetylcholine receptor M1 (Homo sapiens), P11229; CHO-K1 hM1, agonist mode; 0% DMSO, 100% acetylcholine EC100; activation, % at 3 µM; 0.33% of 360,000 active;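 active = activation above the run's mean compound activation plus 3 SD, cut at about 16% in these data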;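 also: peak over basal fluorescence ratio within a 140 s kinetic read after compound addition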
M1 PAM parental – nonselective calcium activators in parental CHO-K1 cells, primary screen, counter-screen for M1 PAM project, cell-based, Fluo-8 calcium fluorescence, full deck, 1536-well; ATP EC20; 0% at ATP EC20, 100% at ATP max; activation, % at 3 µM; 0.02% of 360,000 active;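 active = activation above the run cutoff, the mean activation of all test compounds plus 3 SD, cut at about 40% in these data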;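 also: peak over basal fluorescence ratio in a 140 s read after ATP addition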
The depositor's hits bear a star; . = no result shown.

SMILES	CHRM1 PAM	CHRM1 antagonist	CHO-K1 Ca ag	CHO-K1 Ca antag	M1 ag	M1 PAM parental
COc1ccc(N(CCC#N)S(=O)(=O)c2cccc3nsnc23)cc1	-10	25*	1	-3	-8	14
COc1cccc(/C=C(/C(=O)OCC(=O)NC2CCCCCCC2)c2ccccc2)c1	8	-4	1	7	0	-3
Cc1ccc(S(=O)(=O)N2C[C@@]3(O)Cn4c(=O)ccc(=O)n4C[C@@]3(OC(=O)NCc3ccccc3F)C2)cc1	.	.	1	-11	.	14
O=C(Nc1nnc(SCc2ccccc2)s1)C1=COCCO1	-10	9	2	-1	-7	-17
CCc1sc(C(=O)NCCc2ccc(S(N)(=O)=O)cc2)cc1Br	-9	9	0	29*	-7	-12
CCOc1cc(/C=C2/SC(=O)N(CC(=O)N3CCc4ccccc4C3)C2=O)ccc1OCC(=O)O	19*	-13	-1	2	2	8
COc1ccc2occ(C(=O)c3coc4ccc(O)c(CN(C)C)c34)c2c1	-12	20*	5	5	-2	11
Cc1ccnc(NS(=O)(=O)c2ccc(NC(=O)C3CCCO3)cc2)n1 (configuration not stated)	4	-10	0	-16	-1	10
COc1ccc(S(=O)(=O)N2CCC(C(=O)NCc3cccs3)CC2)cc1	0	4	2	-10	-5	13
O=C(NCC1CCCCC1)c1cccc(-c2ccc(O)cc2)c1	4	-9	3	-14	-3	7
CC1CCN(CCCCOc2cccc(C(C)C)c2)CC1	-31	70*	1	10	-5	-24
CSC(=Nc1ccccc1)N=C(SCc1ccccc1)N(C)C	-25	49*	9	18	2	6
Cc1cc(Cl)c2oc(C(=O)N(C)CC3CCOCC3)c(C)c2c1	5	0	3	-4	-1	-10
OC(C#CCCN1CCCCC1)(c1ccccc1)C1CCCCC1 (configuration not stated)	-25	97*	1	0	-7	1
O=C(c1ccc(Cl)c(S(=O)(=O)N2CCc3ccccc32)c1)N1CCN(c2ccccc2O)CC1	-14	25*	4	-4	-3	-2
CCOC(=O)C(Cc1ccc(NC(=O)/C(=C/c2ccccc2)NC(=O)c2ccccc2)cc1)N1C(=O)c2ccccc2C1=O (configuration not stated)	-3	15	3	9	-1	-13
COC(=O)COc1ccc(C2NC(=O)NC(c3ccccc3)=C2C(C)=O)cc1Br (configuration not stated)	5	-14	0	1	-2	5
O=C(Nc1ccccc1C(F)(F)F)N1CCC(N2CCCCC2)CC1	6	-7	0	-18	-4	20
Cc1cc(C)c(-c2csc(NC(=O)c3cc([N+](=O)[O-])ccc3N3CCOCC3)n2)c(C)c1	-30	59*	0	-2	-10	18
Cc1nn(C(=O)c2cccc([N+](=O)[O-])c2)c(C)c1Sc1ccccc1	-1	15	-1	26*	-4	-8
CCC(O)c1c(-c2ccccc2)nn(C)c1Cl (configuration not stated)	7	-9	0	3	-6	5
C=CCNC(=O)c1ccccc1Cl	6	-7	19*	-3	-4	11
O=C(COC(=O)C1(c2ccccc2F)CCCC1)N1CCOCC1	4	-19	0	-10	-5	19
CC1CCC(C(C)C)C(OCC(O)CN2CCCC(C)C2)C1 (configuration not stated)	-13	15	1	-8	-8	-9

Bioassay records from PubChem BioAssay.
